BAZ2B block: qHTS Assay for Inhibitors of BAZ2B; Bromodomain adjacent to zinc finger domain protein 2B (Homo sapiens), Q9UIF8; AlphaScreen BAZ2B-H3K14Ac peptide displacement; Potency, µM (series often up to 114 µM), actives largely listed as inhibitors; actives 4.4% (n = 360,000); note: nearly all actives have a fitted effect of over 60% in size
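Multi-concentration screen (max 110 uM) measuring displacement of acetylated histone H3 peptide from BAZ2B by AlphaScreen, using 50 nM protein, 50 nM peptide and 10 ug/mL streptavidin donor plus Ni-chelate acceptor beads.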
G9a block: qHTS Assay for Inhibitors of Histone Lysine Methyltransferase G9a | G9a H3K9 monomethylation, AlphaScreen, 2 h | actives 8.8% (n = 350,000) | Potency, µM (highest dose often 102 µM), hits mostly inhibitors; note: nearly all actives have a fitted effect of over 75% in size
Target sequence (Q96KQ7 913-1193 limits assumed): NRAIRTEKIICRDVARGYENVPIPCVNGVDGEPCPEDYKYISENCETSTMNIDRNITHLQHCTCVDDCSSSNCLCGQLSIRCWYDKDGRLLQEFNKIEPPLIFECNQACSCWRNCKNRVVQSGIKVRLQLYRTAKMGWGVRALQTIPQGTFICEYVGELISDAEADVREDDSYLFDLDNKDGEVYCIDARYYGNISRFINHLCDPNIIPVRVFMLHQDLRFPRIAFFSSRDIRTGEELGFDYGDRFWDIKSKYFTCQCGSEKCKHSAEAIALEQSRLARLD
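G9a (20 nM) preincubated 15 min RT with compounds, then 500 nM biotinylated H3K9 peptide and 20 uM SAM added; 2 h RT reaction. Monomethyl-H3K9 product detected by AlphaScreen with anti-H3K9me1 antibody, streptavidin donor and anti-rabbit IgG acceptor beads.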
JMJD2A Tudor: qHTS Assay for Inhibitors of JMJD2A-Tudor Domain; actives 4.4% (n = 390,000); Potency, µM (highest dose often 114 µM), hits mostly inhibitors; AID 504339, 2011; Lysine-specific demethylase 4A (Homo sapiens), O75164; AlphaScreen JMJD2A-Tudor / H3K4me3 peptide binding; note: nearly all actives have a fitted effect of over 50% in size
HP1b chromo inh: HTS for Inhibitors of HP1-beta Chromodomain Interactions with Methylated Histone Tails; Chromobox protein homolog 1 (Homo sapiens), P83916; AlphaScreen HP1-beta / biotin-H3K9me3 peptide binding; Potency, µM (series often up to 114 µM), most hits filed as inhibitors; actives 0.56% (n = 390,000); AID 540317, 2011; note: nearly all actives have a fitted effect of over 70% in size
Target sequence (P83916 whole entry, looked up): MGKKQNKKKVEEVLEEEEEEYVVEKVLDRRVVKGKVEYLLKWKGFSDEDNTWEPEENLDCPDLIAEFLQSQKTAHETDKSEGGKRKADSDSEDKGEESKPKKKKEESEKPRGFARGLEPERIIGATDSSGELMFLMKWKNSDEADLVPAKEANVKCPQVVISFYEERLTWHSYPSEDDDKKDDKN
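AlphaScreen: HP1-beta (50 nM) preformed 30 min with biotin-H3(1-18)K9me3 peptide (50 nM) in PBS pH 7.4, 0.01% Tween-20. Compound added for 30 min at RT, then streptavidin donor/nickel chelate acceptor beads (10 ug/mL) for 30 min.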
Six1-Eya2 inh: qHTS Assay for Inhibitors of the Six1/Eya2 Interaction; Homeobox protein SIX1 (Homo sapiens) + Protein phosphatase EYA2 (Homo sapiens), …; AlphaScreen GST-Six1/His-Eya2 binding, biochemical; hits give low values; activity change, % (no concentration beside the values); actives 0.56% (n = 360,000); in the data active = activity change below about -65%; inconclusive = mostly about -30% to -63%
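AlphaScreen with GST-Six1 and His-Eya2 (5X mix: 250 nM and 500 nM), glutathione donor and nickel acceptor beads; buffer 50 mM Tris pH 8.0, 300 mM NaCl, 1 mM TCEP; 1 h at 37 C in the dark.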
CtBP-E1A blk: qHTS Assay for Inhibitors of the CtBP/E1A Interaction; AlphaScreen GST-E1A/His-CtBP binding, 1536-well; hits give low values; actives 0.49% (n = 340,000); AID 651724, 2012; activity change, % (no concentration beside the values); in the data active = activity change below about -65%; inconclusive = mostly about -30% to -63%
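Protein mix (5X: 125 nM each GST-E1A, His-CtBP) was incubated with pinned compound 2 h at 37 deg C in dark, in 50 mM Tris pH 8.0 buffer with 300 mM NaCl. Glutathione donor and nickel acceptor beads followed; AlphaScreen signal read after 1 h.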
A number is an active result; – = inactive; ? = inconclusive; · = no result given; ! = a repeat was not active; [ ] = another dose, or the depositor's remark. Shown are actives, neighbours in structure and some others; about 10% of the full set was active somewhere. Unless noted, calls come from the whole dose curve; as a rule, active = well fitted inhibition curve with a large enough effect; inconclusive = small, poorly fitted or top-dose-only effect; inactive = no such curve, though single readings can be large or run the other way.

SMILES	BAZ2B block	G9a block	JMJD2A Tudor	HP1b chromo inh	Six1-Eya2 inh	CtBP-E1A blk
Cc1c(Cl)ccc2c1NC(=O)[C@]21N[C@@H](Cc2ccccc2)[C@H]2C(=O)N(c3ccc(F)cc3)C(=O)[C@H]21	?	1.6µM	–	–	–	–
COc1ccc(Nc2ccc3c(c2)=NC2(CCCCC2)[N+]=3[O-])cc1	39.8µM	?	22.4µM	?	–	–
CCCc1cc(SCC(=O)Nc2c(C)n(C)n(-c3ccccc3)c2=O)n2c(nc3ccccc32)c1C#N	–	7.9µM	–	–	–	–
CCOc1cc(CNCc2ccccn2)cc(Cl)c1OCC	50µM	·	56µM	–	?	?
CCn1c(C)[n+](CCOCC[n+]2c(C)n(CC)c3cc(Cl)c(Cl)cc32)c2cc(Cl)c(Cl)cc21	–	?	22µM	–	–	–
Nc1nn(-c2ccccc2)c(N)c1N=Nc1ccc2c(c1)OCO2	32µM	?	50µM	18µM	?	?
Cc1cccc(-c2noc(-c3cccnc3NCc3ccccc3Cl)n2)c1	–	–	–	–	·	·
COc1ccc(C(=O)Nc2c(N)nc(SCC(=O)Nc3ccc(NC(C)=O)cc3)[nH]c2=O)cc1	–	–[12.7 µM]	–	–	–	–
CC(C)C[C@@H](CNCC(=O)[C@H](Cc1c[nH]c2ccccc12)NC(=O)c1[nH]cnc1C(=O)N[C@H](CN)CC(C)C)NC(=O)c1nc[nH]c1C(=O)N[C@@H](CC(=O)O)C(=O)O	·	·	40µM	?	–	?
C=CC(n1cncn1)C(O)(c1ccccc1)c1ccccc1 (centres undefined)	–	–[2.33 µM]	–	–	–	–
CCN(CC)C(=O)Oc1ccc(Cl)c2cccnc12	–	–	–	–	–	–
CCOc1ccccc1C1C2C(=O)N(c3ccccc3)C(=O)C2ON1c1ccccc1 (centres undefined)	·	?	–	–	–	–
COc1cccc(OC)c1CC1SC(=O)NC1=O (centres undefined)	–	–	–	–	–	–
COc1ccccc1NC(=S)NCc1ccc2c(c1)cc(C)n2C	25µM	?	50µM	?	–	?
CCOc1cc(Br)cc(/C=N/NC(=O)c2cccnc2)c1O	28.2µM	–	39.8µM	–	-67.0	-92.1
C[C@H](NC(=O)c1nc[nH]c1C(=O)NC1CCNCC1)C(=O)OC(C)(C)C	50µM	?	–	–	–	–
COc1ccc(C2=NN(C(=O)c3cccs3)C(O)(C(F)(F)F)C2)cc1 (centres undefined)	–	–	–	–	–	–
CCc1ccc(NC(=O)C(C)n2nnc3sc(-c4ccccc4)cc3c2=O)cc1 (centres undefined)	–	3.5µM	–	–	·	·
COc1ccc(-c2nc3n(n2)C(c2ccccc2F)C(C(=O)Nc2cccnc2)=C(C)N3)cc1OC (centres undefined)	–	–	–	–	·	·
CN(C)c1ccc(NC(=O)Cn2c(SCc3ccc(F)cc3)nc3ccncc32)cc1	?	6.31µM	?	–	·	·
O=C(Nc1cccc(S(=O)(=O)N2CCOCC2)c1)c1c2c(nc3ccccc13)CCC2	?	22µM	–	–	–	–
O=C(Nc1ccc(Cl)cc1F)C1CC1c1ccccc1 (centres undefined)	–	·	–	–	–	–
COc1ccc(-n2c(CN3CCN(c4ccccc4OC)CC3)nc3ccc([N+](=O)[O-])cc3c2=O)c(OC)c1	?	45µM	?	–	–	–
Cc1ccc(C)c(Cn2cc(CCC(=O)NC3CCCCC3)c3ccccc32)c1	–	–	–	–	·	·
Cc1cccc(N(Cc2ccccc2)C(=O)c2ccc(F)c(S(=O)(=O)N3CCOCC3)c2)c1	–	–	–	–	–	–
SMILES	BAZ2B block	G9a block	JMJD2A Tudor	HP1b chromo inh	Six1-Eya2 inh	CtBP-E1A blk
COc1ccc(N2C(=O)CC(SCCc3nc4ccccc4[nH]3)C2=O)cc1 (centres undefined)	–	·	–	–	–	–
Clc1ccc(Cl)c(OCCCCN2CCCCC2)c1	?	8.91µM	31.6µM	?	–	–
CN(C)CCN(C(=O)CCc1ccccc1)c1nc2c(F)cc(F)cc2s1	·	50.1µM	–	–	–	–
CCOc1ccc(/C(O)=C2/C(=O)C(=O)N(c3ccccn3)C2c2ccc(C)cc2)c(C)c1 (centres undefined)	–	50.1µM	35.5µM	?	–	–
Fc1cc2nccnc2cc1N1CCSCC1	–	–[12.7 µM]	–	–	–	–
CC1=NN(c2ccccc2)C(=O)/C1=C\c1c(C)[nH]n(-c2ccccc2)c1=O	–	?	?	–	–	–
Cc1ccc(C(C)C)c(OCC(O)CN(C)Cc2ccccc2)c1 (centres undefined)	–	–	–	–	–	–
CCOC(=O)C1C(=O)NC(SC)=C(C#N)C1c1ccccc1F (centres undefined)	–	–	–	–	–	–
CCN(CC)C(=O)C1CCCN(Cc2ccc3ccccc3c2)C1 (centres undefined)	?	?	22µM	–	–	–
S=c1[nH]c2ccccc2n2c(=S)[nH]nc12	50µM	1.8µM	22µM	–	?	–
O=C(N/N=C/c1ccc([N+](=O)[O-])o1)c1cc2ccccc2o1	–	50µM	–	–	–	·
COc1ccc(N2CCN(C(=O)CN3c4cccc5cccc(c45)S3(=O)=O)CC2)cc1	·	·	–	–	–	–
Cc1ccc(S(=O)(=O)NN2C(=O)/C(=C/c3cccc(F)c3)SC2=S)cc1	?	–[0.501 µM]	–	–	–	–
CCOc1ccccc1N(C)C(=O)C1CCCN(c2ncnc3onc(-c4ccc(F)cc4)c23)C1 (centres undefined)	–	–	–	–	·	·
COc1ccccc1CN1CCN(S(=O)(=O)c2ccc(C)cc2)CC1	·	·	20µM	?	–	–
COc1cc(-c2noc(-c3ccccc3C(=O)NCc3ccco3)n2)cc(OC)c1OC	–	39.8µM	–	–	–	–
N#CCCn1c(=O)cnc2cnc(Oc3ccccc3)nc21	·	–[0.501 µM]	·	·	·	·
C=CCn1c(C)cc(-c2csc(N)n2)c1C	50µM	?	40µM	?	–	–
CCOc1ccc(/C=C2\SC(=S)N(N3C(=O)C4CC4C3=O)C2=O)cc1 (centres undefined)	–	40µM	?	–	–	–
CCC(=O)N1CCc2cc(CNS(=O)(=O)c3ccc(C(C)C)cc3)ccc21	–	–	–	–	·	·
CCOc1ccccc1OCC(=O)Nc1cc(S(=O)(=O)N2CCCCC2)ccc1OC	–	–[0.501 µM]	–	–	–	–
O=[N+]([O-])c1cccc(NN=Nc2ccccc2)c1	?	45µM	?	–	–	–
COc1ccccc1N1CCN(Cc2cc(=O)oc3ccccc23)CC1	·	·	·	·	–	–
COc1ccc(NC(=O)Nc2cccc3c2O[C@H](CN(C)S(C)(=O)=O)[C@@H](C)CN([C@H](C)CO)C3=O)cc1	·	·	–	–	–	–
